# Test results taken from PubChem BioAssay (EPA / NIEHS).
# Inconclusive results are not listed. Activity calls are given as the source filed them. The calls were made as follows: active = hit-call score of the fitted dose curve at least 0.9, where 1 is the maximum; inconclusive = response in the unintended direction; inactive = score below 0.9.
# Experiment: STM_H9_NormalizedViability: Cytotoxicity Assessment at 120 hours in the Stemina devTOX quickPredict H9 human embryonic stem cell (hESC)-based Assay (AID 2283784)
# In short: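 Chemicals are tested blinded on H9 human embryonic stem cells in the pluripotent state, with medium exchanged daily. After background correction, fluorescence from CellTiter-Fluor is scaled against 0.1% DMSO wells, and decreases are scored.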
SMILES,outcome,AC50
O=C(O)C(F)(F)C(F)(F)C(F)(F)C(F)(F)C(F)(F)C(F)(F)C(F)(F)F,inactive,
CC(C)(C)C(O)/C(=C\c1ccc(Cl)cc1Cl)n1cncn1 (stereo unspecified),,79.1 µM (active)
CCC(C)(NC(=O)c1cc(Cl)c(C)c(Cl)c1)C(=O)CCl (stereo unspecified),,25.8 µM (active)
CC1(c2ccc(Oc3ccccc3)cc2)OC(=O)N(Nc2ccccc2)C1=O (stereo unspecified),,3.35 µM (active)
O=C(Nc1ccccc1)Nc1cnns1,inactive,
O=S1OCC2C(CO1)C1(Cl)C(Cl)=C(Cl)C2(Cl)C1(Cl)Cl (stereo unspecified),,78.4 µM (active)
CCOC1Oc2ccc(OS(C)(=O)=O)cc2C1(C)C (stereo unspecified),,78.7 µM (active)
CCC(C)Nc1c([N+](=O)[O-])cc(C(C)(C)C)cc1[N+](=O)[O-] (stereo unspecified),inactive,
CC(C)(C)C(O)C(Oc1ccc(Cl)cc1)n1cncn1 (stereo unspecified),inactive,
Oc1cc(Cl)ccc1Oc1ccc(Cl)cc1Cl,,88.2 µM (active)
Cc1[nH]c(=O)n(C(C)(C)C)c(=O)c1Cl,inactive,
O=C(NC(=O)c1c(F)cccc1F)Nc1ccc(OC(F)(F)C(F)OC(F)(F)F)c(Cl)c1 (stereo unspecified),inactive,
Oc1ccc(Cl)cc1Cc1ccccc1,inactive,
C#CCN1C(=O)COc2cc(F)c(N3C(=O)C4=C(CCCC4)C3=O)cc21,,75.5 µM (active)
CCOCN(C(=O)CCl)c1c(C)cccc1CC,inactive,
O=S(=O)(O)C(F)(F)C(F)(F)C(F)(F)C(F)(F)C(F)(F)C(F)(F)C(F)(F)C(F)(F)F,inactive,
